From PubChem BioAssay (NCATS)
A number with no mark means an inactive call. Records with an inconclusive call do not appear. Activity calls are given as the source filed them. Unless noted, calls follow the shape of the dose curve; as a rule, active = well fitted curve in either direction with a large enough effect (not every such curve was filed as active); inconclusive = small, poorly fitted or top-dose-only effect, or another doubt; inactive = flat fitted curve, though single readings scatter.

Legend:
[1] = AP1 Signaling Pathway (AID 357); conditions: ME-180 AP-1-bla reporter, EGF-induced, beta-lactamase ratio, 5 h; at 7.69 µM (top of the series) unless noted; also: % is scaled to controls: 0 for no effect and ±100 for the full control effect
Summary of the method: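 AP-1-bla ME-180 cells with beta-lactamase reporter under AP-1 response element, stimulated with EC50 EGF; compounds titrated, 5 hours at 37 degrees Celsius. CCF4 read at 460/530 nm ratio; positive and negative modulators judged by AC50.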

[2] = biological target: Cytochrome P450 1A2 (Homo sapiens) (UniProt P05177); experiment: p450-cyp1a2 (AID 410; calls by dose curve; also: potency is read from the fitted curve at half-maximal effect;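 as to activity change, negative = inhibition: -100% = full effect of reference inhibitor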)
Sequence of Cytochrome P450 1A2 (Homo sapiens) (P05177 whole entry, looked up): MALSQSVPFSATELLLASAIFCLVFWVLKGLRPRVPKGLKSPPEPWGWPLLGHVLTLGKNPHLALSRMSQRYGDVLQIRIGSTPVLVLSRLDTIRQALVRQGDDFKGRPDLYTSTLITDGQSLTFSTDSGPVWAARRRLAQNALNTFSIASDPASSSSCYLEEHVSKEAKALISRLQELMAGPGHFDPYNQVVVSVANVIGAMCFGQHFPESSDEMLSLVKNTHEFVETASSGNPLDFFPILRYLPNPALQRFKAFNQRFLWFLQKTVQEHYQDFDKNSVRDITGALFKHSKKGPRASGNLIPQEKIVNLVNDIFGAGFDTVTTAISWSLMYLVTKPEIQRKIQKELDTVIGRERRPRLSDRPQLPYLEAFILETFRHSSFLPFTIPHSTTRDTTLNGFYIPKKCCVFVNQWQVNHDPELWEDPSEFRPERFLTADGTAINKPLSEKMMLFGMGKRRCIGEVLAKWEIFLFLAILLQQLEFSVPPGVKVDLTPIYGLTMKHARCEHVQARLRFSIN
Summary of the method: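 20nM CYP1A2 with 100uM Luciferin-ME (at Km) in 100mM KPO4; compound preincubated 10 min, NADPH regeneration added, 60 min at room temperature. Luciferin quantified by luminescence after detection reagent; normalized to 57 uM furafylline.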

[3] = NFAT Signaling Pathway (AID 444); conditions: Jurkat NFAT-bla M1, carbachol, beta-lactamase ratio, 5 h; at 7.69 µM (top of the series) unless noted;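 also: carbachol stimulus at about its EC50 of 1 µM final; % is scaled to controls: 0 for no effect and ±100 for the full control effect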
Summary of the method: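 Jurkat cells with NFAT-driven β-lactamase reporter and co-expressed M1 receptor, stimulated with carbachol (final 1 uM, ~EC50), compound titration, 5 h at 37 °C. CCF4 loaded 1 h at RT; 460/530 nm ratio gave %activity and AC50.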

[4] = Stat Signaling Pathway (AID 446); conditions: ME-180 (cervical carcinoma) SIE beta-lactamase reporter, IL-6 stimulated, 5 h; at 7.69 µM (top of the series) unless noted;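 also: ME-180 cervical cancer cells given 40 pM IL-6 alongside compound; SIE-controlled beta-lactamase reporter measured as 460/530 nm FRET emission ratio; % is scaled to controls: 0 for no effect and ±100 for the full control effect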
Summary of the method: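 IL-6/STAT signaling read in ME-180 cells via an SIE beta-lactamase reporter. Stimulus was 40 pM IL-6 (its AC50) for 5 hrs, so both activation and inhibition register.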

[5] = biological target: Glucocorticoid receptor (Homo sapiens) (UniProt P04150); experiment: GR-GFP Redistribution (AID 450;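 active = compounds whose dose series gives a full or clear partial fitted curve of increased nuclear translocation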; also: potency is read from the fitted curve at half-maximal effect); conditions: U2OS GR-GFP nuclear translocation, laser cytometry, 2 h
Sequence of Glucocorticoid receptor (Homo sapiens) (P04150 whole entry, looked up, the tested form may be a part): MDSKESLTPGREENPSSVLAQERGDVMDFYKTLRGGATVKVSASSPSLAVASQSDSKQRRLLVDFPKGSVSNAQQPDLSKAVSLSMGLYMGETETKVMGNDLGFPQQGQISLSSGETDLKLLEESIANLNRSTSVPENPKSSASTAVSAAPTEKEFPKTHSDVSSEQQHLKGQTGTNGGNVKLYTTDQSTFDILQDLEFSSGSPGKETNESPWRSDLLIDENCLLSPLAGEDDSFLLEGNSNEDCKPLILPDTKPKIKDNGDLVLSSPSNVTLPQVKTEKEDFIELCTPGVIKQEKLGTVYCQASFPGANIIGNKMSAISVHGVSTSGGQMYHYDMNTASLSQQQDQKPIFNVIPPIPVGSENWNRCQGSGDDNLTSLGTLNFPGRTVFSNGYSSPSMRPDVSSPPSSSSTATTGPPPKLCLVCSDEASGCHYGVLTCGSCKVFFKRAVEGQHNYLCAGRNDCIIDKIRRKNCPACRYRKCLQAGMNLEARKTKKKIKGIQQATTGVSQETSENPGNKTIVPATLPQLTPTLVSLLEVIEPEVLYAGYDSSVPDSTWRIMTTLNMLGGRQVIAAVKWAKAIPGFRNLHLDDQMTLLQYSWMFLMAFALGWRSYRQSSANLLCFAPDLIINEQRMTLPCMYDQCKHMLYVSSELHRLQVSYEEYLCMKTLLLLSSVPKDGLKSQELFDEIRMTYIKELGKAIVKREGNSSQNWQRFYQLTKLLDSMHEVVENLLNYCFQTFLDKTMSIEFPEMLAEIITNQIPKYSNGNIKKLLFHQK

[6] = biological target: Glucocorticoid receptor (Homo sapiens) (UniProt P04150); experiment: GR-EFC Redistribution (AID 451; calls by dose curve; also: potency is read from the fitted curve at half-maximal effect); conditions: CHO-K1 GR-EFC translocation, beta-gal luminescence, 2 h
Summary of the method: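 CHO-K1 cells expressing nuclear EA and GR-ED fragments of b-gal; compounds titrated up to 46 uM final, 2 h at 37 C. GR nuclear translocation read as complemented b-gal luminescence after 1 h RT detection.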

[7] = biological target: Mitogen-activated protein kinase 10 (Mus musculus) (UniProt Q61831); experiment: JNK3 AlphaScreen Assay (AID 530);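 also: kinase came from lysate of stimulated human HepG2 cells; signal reports phosphorylation of biotinylated GST-cJun 1-79 at Ser73 with 10 µM ATP; % is scaled to controls: 0 for no effect and ±100 for the full control effect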
Summary of the method: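 Pre-activated (IL-1β/TNFα) JNK3 in HepG2 lysates phosphorylates biotin-GST-cJun(1-79), 10 uM ATP; anti-phospho-cJun(Ser73) AlphaScreen read at room temperature, pH 7.6 Tris buffer. Compounds pre-incubated 15 min as titrations.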

[8] = biological target: Guanine nucleotide-binding protein G(i) subunit alpha-1 (Homo sapiens) (UniProt P63096); experiment: qHTS Assay for Inhibitors of RGS12 GoLoco Motif Activity (Green Fluorophore) (AID 879; active = well fitted curve in the direction sought with a large enough effect; an effect the other way counts as inactive or inconclusive;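 also: 0% = labeled peptide with Gαi1 and full inhibition = labeled peptide alone without protein; negative values mean loss of peptide binding seen as reduced polarization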)
Summary of the method: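 Fluorescence polarization assay: 50 nM Gαi1 with 10 nM FITC-labeled RGS12 GoLoco peptide in 10 mM Tris pH 7.5, 150 mM NaCl, 0.1 mM GDP, 0.05% NP40, 10 min at room temperature with compound.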

[9] = biological target: Cytochrome P450 3A4 (Homo sapiens) (UniProt P08684); experiment: qHTS Assay for Activators of Cytochrome P450 3A4 (AID 885; active = well fitted curve in the direction sought with a large enough effect; an effect the other way counts as inactive or inconclusive; also: nearly all actives have a fitted effect of over 65% in size)
Sequence of Cytochrome P450 3A4 (Homo sapiens) (P08684 whole entry, looked up): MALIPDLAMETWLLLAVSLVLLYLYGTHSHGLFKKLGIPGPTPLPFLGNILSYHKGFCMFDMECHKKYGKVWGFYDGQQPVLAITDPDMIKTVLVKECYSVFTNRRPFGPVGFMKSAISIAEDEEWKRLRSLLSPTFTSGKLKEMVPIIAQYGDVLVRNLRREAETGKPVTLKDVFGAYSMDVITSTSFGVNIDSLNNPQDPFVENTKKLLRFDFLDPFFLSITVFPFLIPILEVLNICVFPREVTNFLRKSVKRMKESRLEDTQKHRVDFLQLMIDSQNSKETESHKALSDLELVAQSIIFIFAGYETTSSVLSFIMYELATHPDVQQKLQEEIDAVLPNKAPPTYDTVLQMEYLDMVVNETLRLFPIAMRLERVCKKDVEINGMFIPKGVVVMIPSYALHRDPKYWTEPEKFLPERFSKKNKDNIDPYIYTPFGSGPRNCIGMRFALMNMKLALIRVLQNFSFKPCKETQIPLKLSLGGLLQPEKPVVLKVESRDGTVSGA
Summary of the method: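 Quantitative HTS format: compounds preincubated with 20nM human CYP3A4 and Luciferin-PPXE substrate at KM, reaction started by NADPH regeneration, stopped after 60 min, luciferase luminescence read 20 min later.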

[10] = qHTS Assay for Identification of Small Molecule Agonists for Thrombopoietin (TPO) Signaling Pathway (AID 917; active = well fitted curve in the direction sought with a large enough effect; an effect the other way counts as inactive or inconclusive; also: % is scaled to controls: 0 for no effect and ±100 for the full control effect)
Summary of the method: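 Murine Ba/F3 cells stably expressing human TPO receptor and a Glycoprotein IIb promoter–luciferase reporter were IL-3-starved overnight, then treated with compounds plus TPO (26 pM final, its EC50) for 24 hrs at 37 C; luminescence was read.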

[11] = biological target: Muscarinic acetylcholine receptor M1 (Rattus norvegicus) (UniProt P08482); experiment: qHTS Assay for Antagonists of Acetylcholine Muscarinic M1 Receptor: Kinetic Measurement of Intracellular Calcium Response (AID 943; active = well fitted curve in the direction sought with a large enough effect; an effect the other way counts as inactive or inconclusive; also: nearly all actives have a fitted effect of over 75% in size)
Sequence of Muscarinic acetylcholine receptor M1 (Rattus norvegicus) (P08482 whole entry, looked up): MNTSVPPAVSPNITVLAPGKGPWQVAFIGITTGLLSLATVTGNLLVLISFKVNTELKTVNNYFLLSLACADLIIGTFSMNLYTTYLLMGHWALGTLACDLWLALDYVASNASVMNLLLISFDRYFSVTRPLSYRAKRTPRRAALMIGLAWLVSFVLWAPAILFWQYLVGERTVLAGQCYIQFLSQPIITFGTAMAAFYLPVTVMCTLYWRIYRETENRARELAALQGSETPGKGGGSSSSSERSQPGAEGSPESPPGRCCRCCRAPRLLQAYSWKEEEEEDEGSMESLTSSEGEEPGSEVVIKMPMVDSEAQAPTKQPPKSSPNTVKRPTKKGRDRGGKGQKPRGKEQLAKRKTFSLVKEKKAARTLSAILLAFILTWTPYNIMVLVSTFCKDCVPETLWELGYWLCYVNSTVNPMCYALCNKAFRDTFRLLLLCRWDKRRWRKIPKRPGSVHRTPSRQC
Summary of the method: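 CHO cells expressing rat M1 receptor, Fluo-4 loaded, preincubated 10 min with compound, then stimulated with EC80 carbachol (100 nM final). Kinetic calcium fluorescence over 4 min; response taken as peak over basal signal.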

[12] = biological target: Muscarinic acetylcholine receptor M1 (Rattus norvegicus) (UniProt P08482); experiment: qHTS Assay for Antagonists of Acetylcholine Muscarinic M1 Receptor: Measurement of IP-One Response (AID 944; active = well fitted curve in the direction sought with a large enough effect; an effect the other way counts as inactive or inconclusive; also: nearly all actives have a fitted effect of over 75% in size)
Summary of the method: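 CHO cells stably expressing rat M1, pretreated 10 min with compound, then stimulated 30 min with carbachol at EC80 (200 nM) in LiCl-containing buffer pH 7.4; IP1 accumulation read by HTRF competition (665/620 nm).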

[13] = biological target: Pyruvate kinase (Leishmania mexicana) (UniProt Q27686); experiment: qHTS Validation Assay for Inhibitors of Leishmania Mexicana Pyruvate Kinase (AID 945; active = well fitted curve in the direction sought with a large enough effect; an effect the other way counts as inactive or inconclusive;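 also: 0% = DMSO only neutral control wells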)
Sequence of Pyruvate kinase (Leishmania mexicana) (Q27686 2-499 E452W): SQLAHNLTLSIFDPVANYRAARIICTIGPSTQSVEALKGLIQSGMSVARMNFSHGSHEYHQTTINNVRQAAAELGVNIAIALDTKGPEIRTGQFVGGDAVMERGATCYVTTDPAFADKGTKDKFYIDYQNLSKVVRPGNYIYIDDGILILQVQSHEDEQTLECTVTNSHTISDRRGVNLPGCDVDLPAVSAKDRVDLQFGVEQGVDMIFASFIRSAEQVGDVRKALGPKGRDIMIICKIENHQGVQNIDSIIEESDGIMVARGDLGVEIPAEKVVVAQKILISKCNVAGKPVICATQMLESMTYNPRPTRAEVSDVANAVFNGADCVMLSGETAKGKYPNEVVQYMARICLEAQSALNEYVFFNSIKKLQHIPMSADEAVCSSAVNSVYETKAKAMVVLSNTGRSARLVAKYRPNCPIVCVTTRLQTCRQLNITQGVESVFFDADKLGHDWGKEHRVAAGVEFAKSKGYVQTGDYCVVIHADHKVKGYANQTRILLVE
Summary of the method: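 Eight-point qHTS titrations in triplicate, data normalized to DMSO neutral control. Reaction: 0.2 nM LmPYK E451W mutant, 0.5 mM PEP, 0.1 mM ADP, 7 mM MgCl2, pH 7.2, one hour at room temperature; luminescent ATP detection.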

[14] = biological target: Pyruvate kinase PKM (Homo sapiens) (UniProt P14618); experiment: qHTS Assay for Activators of Human Muscle Pyruvate Kinase (AID 954; active = well fitted curve in the direction sought with a large enough effect, not every such curve was filed as active;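 also: 0% = uninhibited enzyme and -100% = no enzyme or full thiadiazolimine inhibition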)
Sequence of Pyruvate kinase PKM (Homo sapiens) (P14618 whole entry, looked up): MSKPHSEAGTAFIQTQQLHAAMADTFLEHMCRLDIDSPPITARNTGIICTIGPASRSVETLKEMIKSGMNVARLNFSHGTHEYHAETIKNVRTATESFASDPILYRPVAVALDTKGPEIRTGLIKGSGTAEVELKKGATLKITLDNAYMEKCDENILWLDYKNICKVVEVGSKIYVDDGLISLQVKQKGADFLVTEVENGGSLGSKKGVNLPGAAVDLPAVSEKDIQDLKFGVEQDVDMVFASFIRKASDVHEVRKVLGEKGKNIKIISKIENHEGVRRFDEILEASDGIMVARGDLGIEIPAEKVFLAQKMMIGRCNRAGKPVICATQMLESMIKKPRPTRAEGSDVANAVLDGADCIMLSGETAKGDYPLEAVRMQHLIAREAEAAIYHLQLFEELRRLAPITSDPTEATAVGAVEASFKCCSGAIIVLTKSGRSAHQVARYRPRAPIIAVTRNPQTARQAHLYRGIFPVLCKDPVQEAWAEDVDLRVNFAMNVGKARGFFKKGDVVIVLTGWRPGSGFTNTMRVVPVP
Summary of the method: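 Enzyme was run at intermediate activity so both inhibitors and activators could be detected. ATP formed from ADP and PEP by 0.1 nM human PKM2 during a 1 h room-temperature incubation was quantified by coupled luciferase luminescence.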

[15] = biological target: Alpha-galactosidase A (Homo sapiens) (UniProt P06280); experiment: Counterscreen for Glucocerebrosidase Inhibitors: qHTS Assay for Human alpha-Galactosidase at pH 4.5 (AID 992; active = well fitted curve in the direction sought with a large enough effect; an effect the other way counts as inactive or inconclusive; also: 0% is about no effect)
Sequence of Alpha-galactosidase A (Homo sapiens) (P06280 whole entry, looked up): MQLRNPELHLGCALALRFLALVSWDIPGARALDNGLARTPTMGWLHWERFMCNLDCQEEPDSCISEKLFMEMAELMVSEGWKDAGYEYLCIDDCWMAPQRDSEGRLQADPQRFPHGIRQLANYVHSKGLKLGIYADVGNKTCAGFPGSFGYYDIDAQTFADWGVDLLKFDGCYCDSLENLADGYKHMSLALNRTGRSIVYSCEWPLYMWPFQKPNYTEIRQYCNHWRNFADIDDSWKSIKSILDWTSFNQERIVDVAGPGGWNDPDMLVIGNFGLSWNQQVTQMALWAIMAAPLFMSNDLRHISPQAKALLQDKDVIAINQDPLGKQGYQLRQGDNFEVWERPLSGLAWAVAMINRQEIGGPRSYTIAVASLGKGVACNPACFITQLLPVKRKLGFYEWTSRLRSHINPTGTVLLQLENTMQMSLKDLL
Summary of the method: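 Read-out is 4-methylumbelliferone fluorescence (365 nm excitation, 440 nm emission) after a pH 10 NaOH/glycine stop. Reactions held 2 nM enzyme and 80 uM substrate at pH 4.5 for 20 min at room temperature.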

[16] = biological target: 3',5'-cyclic-AMP phosphodiesterase 4B (Homo sapiens) (UniProt Q07343); experiment: qHTS Assay for Inhibitors of PDE-IV (AID 607; active = well fitted activation curve with a large enough effect in the main read-out, with a control signal flat, not every such curve was filed as active; also: % of control where 0% means no effect)
Sequence of 3',5'-cyclic-AMP phosphodiesterase 4B (Homo sapiens) (Q07343 whole entry, looked up): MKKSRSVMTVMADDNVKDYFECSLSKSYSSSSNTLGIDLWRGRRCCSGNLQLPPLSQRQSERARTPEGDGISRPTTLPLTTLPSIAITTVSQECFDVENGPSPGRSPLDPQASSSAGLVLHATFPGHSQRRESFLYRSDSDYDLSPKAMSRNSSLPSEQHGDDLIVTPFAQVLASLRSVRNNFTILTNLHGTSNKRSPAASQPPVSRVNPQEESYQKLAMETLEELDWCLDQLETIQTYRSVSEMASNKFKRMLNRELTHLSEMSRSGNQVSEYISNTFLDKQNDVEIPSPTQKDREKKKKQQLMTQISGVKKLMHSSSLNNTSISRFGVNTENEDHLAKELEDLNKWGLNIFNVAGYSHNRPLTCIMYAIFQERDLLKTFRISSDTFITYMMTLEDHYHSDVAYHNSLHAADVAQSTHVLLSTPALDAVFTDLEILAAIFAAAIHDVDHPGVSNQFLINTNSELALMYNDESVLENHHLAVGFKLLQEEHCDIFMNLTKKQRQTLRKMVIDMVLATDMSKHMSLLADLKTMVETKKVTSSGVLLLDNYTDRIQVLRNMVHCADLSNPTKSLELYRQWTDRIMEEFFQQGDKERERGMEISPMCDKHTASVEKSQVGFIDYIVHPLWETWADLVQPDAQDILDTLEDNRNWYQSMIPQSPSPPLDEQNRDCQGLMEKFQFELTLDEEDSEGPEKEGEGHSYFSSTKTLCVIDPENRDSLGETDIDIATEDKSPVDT
Summary of the method: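 Live HEK293 cells with a modified cyclic nucleotide-gated (CNG) channel report intracellular cAMP via membrane-potential dye fluorescence (ex 535/em 590 nm). Endogenous PDE-IV was targeted. Compounds were tested at up to 22.9 uM final; RO 20-1724 100 uM served as control.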

[17] = biological target: Cytochrome P450 2C19 (Homo sapiens) (UniProt P33261); experiment: qHTS Assay for Inhibitors and Substrates of Cytochrome P450 2C19 (AID 899; active = well fitted curve in the direction sought with a large enough effect; an effect the other way counts as inactive or inconclusive; also: nearly all actives have a fitted effect of over 60% in size; also: potency is read from the fitted curve at half-maximal effect)
Sequence of Cytochrome P450 2C19 (Homo sapiens) (P33261 whole entry, looked up): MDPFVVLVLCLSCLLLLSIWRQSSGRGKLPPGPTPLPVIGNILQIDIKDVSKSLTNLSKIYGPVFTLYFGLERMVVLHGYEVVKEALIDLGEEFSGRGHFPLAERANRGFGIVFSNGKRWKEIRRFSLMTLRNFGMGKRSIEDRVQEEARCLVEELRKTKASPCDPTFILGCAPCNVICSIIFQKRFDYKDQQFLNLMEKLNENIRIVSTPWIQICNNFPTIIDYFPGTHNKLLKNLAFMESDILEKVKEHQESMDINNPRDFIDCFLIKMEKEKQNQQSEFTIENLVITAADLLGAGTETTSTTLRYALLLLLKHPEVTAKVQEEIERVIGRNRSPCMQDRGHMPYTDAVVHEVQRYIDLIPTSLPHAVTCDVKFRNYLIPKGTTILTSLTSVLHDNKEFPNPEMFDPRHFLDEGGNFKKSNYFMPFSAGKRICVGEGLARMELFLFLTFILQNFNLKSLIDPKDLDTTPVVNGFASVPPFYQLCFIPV
Summary of the method: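 5 nM human CYP2C19 with 10uM Luciferin-H EGE (at KM) in 50mM KPO4, compound preincubated 10 min at 37C, then NADPH regeneration for 60 min at 37C. Luciferin read by luminescence after detection reagent; normalized to 57uM ketoconazole as full inhibition.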

[18] = biological target: alpha-glucosidase (Oryza sativa, rice) (UniProt Q653V4); experiment: Counterscreen for Glucocerebrosidase Inhibitors: qHTS Assay for Rice alpha-Glucosidase at pH 5.0 (AID 997; active = well fitted curve in the direction sought with a large enough effect; an effect the other way counts as inactive or inconclusive;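 also: 0% = full activity with enzyme and -100% = basal without enzyme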)
Summary of the method: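 Rice alpha-glucosidase (4 nM final) with 400 uM 4-methylumbelliferyl-alpha-D-glucopyranoside in citrate buffer pH 5.0, 20 min at room temperature, stopped at pH 10; fluorescence 365/440 nm, compounds 0.7 nM–77 uM, AC50 from Hill fits.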

SMILES	activity change, negative = inhibition [1]	Potency [2]	activity change, negative = inhibition [3]	activity, negative = inhibition [4]	Potency [5] [µM]	Potency [6] [µM]	Potency [7]	outcome [8]	Potency [9]	outcome [10]	Potency [11]	Potency [12]	outcome [13]	outcome [14]	outcome [15]	Potency [16]	activity change, negative = inhibition [2]	Potency [17]	Potency [18]
Nc1ncnc2c1ncn2[C@@H]1O[C@@H](C(=O)NC2CC2)[C@H](O)[C@@H]1O	-9.63% [at 38 µM]	inactive	-15.3% [at 38 µM]	-7% [at 38 µM]	> 46	> 46	inactive	inactive	inactive	inactive	inactive	inactive	inactive	inactive	inactive	–	–	–	–
Cc1sc2ccccc2[n+]1CCC(=O)O	3.36%	inactive	16.6%	8%	> 46	> 9.22	inactive	–	–	–	–	–	–	–	–	inactive	–	–	–
CN1CCc2nc(N)nc(-c3nc(N)nc4c3CN(C)CC4)c2C1	1.73%	–	7.63%	4.69%	> 46	> 9.22	inactive	–	–	–	–	–	–	–	–	inactive	-3.9% [at 2.29 µM]	inactive	–
CN1CCc2c(cc(O)c(O)c2Cl)[C@H](c2cccc(Cl)c2)C1	26% [at 38 µM]	inactive	-25.3% [at 38 µM]	-20% [at 38 µM]	> 46	> 46	inactive	inactive	–	–	–	–	inactive	inactive	inactive	–	–	–	inactive
c1ccc2c(CSCc3cccc4ccccc34)cccc2c1	6.44%	3.98 µM (active)	-28.7%	17.1%	> 46	> 9.22	inactive	–	–	–	–	–	–	–	–	inactive	–	0.126 µM (active)	–
NNC(=O)CNc1cccc(Br)c1	-0.367%	0.501 µM (active)	-6.61%	-6.81%	> 46	> 9.22	inactive	–	inactive	–	–	–	–	–	–	inactive	–	–	–
